A short description of this test: viability loss with induced miR-34 in A549 – imaging, A549 dox-inducible miR-34, nuclei and caspase counts, primary screen (AID 1347080). Note: test concentration not given here. Conditions: A549 miR-34 inducible, Hoechst nuclei count, 48 h.
[1] abbreviates: stronger effect = lower value, cell number ratio, induced over uninduced.
Setting [2] is: measured here: relative caspase fold change +Dox/-Dox.
Setting [3] is: measured here: total cells with miR-34 induction, stronger effect = lower value.
Setting [4] is: measured here: total cells without miR-34 induction.

Structures are written as SMILES. Active and inactive are the calls of the source.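 Rule for the calls: active = compounds whose cell count with miR-34 switched on is under 0.7 times the count with it off; inactive = the rest.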

Fold change and cell count data for 60 compounds are collected here from PubChem BioAssay.

On to `CC(C)[C@H](O)CC[C@@H](C)[C@H]1CC[C@H]2[C@@H]3CC=C4C[C@@H](O)CC[C@]4(C)[C@H]3CC[C@]12C`, for which the fold change is, setting by setting: under setting [1], 0.898 (inactive); under setting [2], 0.825. The cell count is 5260 under setting [3] and 5860 under setting [4].
Taken in the same sequence, the figures for `CCCCC/C=C\C/C=C\C/C=C\C/C=C\CCCC(=O)S[C@H](COCCCCCCCCCCCCCCCC)COP(=O)([O-])OCC[N+](C)(C)C` were 1.09 (inactive), 0.9, 5810 and 5360.
For `N=C(N)SCCC[C@H](N)C(=O)O` the same measures were 0.98 (inactive), 0.775, 5850 and 5970.
For `CCCCCCCC/C=C\CCCCCCCCCCCC(N)=O` the same measures were 1.07 (inactive), 0.823, 6240 and 5820.
Consider `CCCCCCCCCCOc1ccc(OCC(=O)Cn2cc(C(=O)OC)c3cc(C(=O)O)ccc32)cc1`, for which the fold change reads like this: under setting [1], 0.961 (inactive); under setting [2], 0.386. This compound showed a cell count under setting [3] of 6240 and a cell count under setting [4] of 6490.
With `O=C(O)CCC/C=C\C[C@H]1[C@@H](O)CC(=O)[C@@H]1/C=C/[C@@H](O)CCc1ccccc1`, the fold change is 0.982 (inactive) under setting [1] and 1.03 under setting [2]. Also, the cell count reads like this: under setting [3], 5860; under setting [4], 5960.
As to `CCCCC[C@](C)(O)/C=C/[C@@H]1[C@@H](C/C=C\CCCC(=O)O)[C@@H](O)C[C@H]1O`, the fold change was 0.971 (inactive) under setting [1] and 1.48 under setting [2]. Further, the cell count reads like this: under setting [3], 5410; under setting [4], 5570.
In the case of `COC(=O)C1=CC[C@@]23CC[C@@H]([C@@](C)(/C=C/C=C(\C)C(=O)O)OC2=O)[C@@]3(OC(C)=O)CC1`, the fold change was 1.15 (inactive) under setting [1] and 0.682 under setting [2]. Also, the cell count runs as follows: under setting [3], 2140; under setting [4], 1860.
For `CCCCCCCCCCCCCCP(=O)(O)O` the same measures were 0.898 (inactive), 0.729, 4910 and 5470.
Taken in the same sequence, the figures for `CCCCCCCC/C=C\CCCCCCCC(=O)c1nc2ncccc2o1` were 0.938 (inactive), 0.974, 5390 and 5740.
Regarding `CCCCC[C@H](O)/C=C/[C@H]1CC[C@H](O)[C@@H]1CCCCCCC(=O)O`, the fold change by setting is: under setting [1], 0.966 (inactive); under setting [2], 1.33. Moreover, the cell count was 6200 under setting [3] and 6420 under setting [4].
For `CCCCCCCCCCCCCCCCC/C=C\C(=O)O` the same measures were 0.872 (inactive), 1, 5170 and 5930.
For the compound `CCCCC[C@H](O)/C=C/[C@H]1C2CC(CO2)[C@@H]1CCCCCCC(=O)O` (stereo not given in full), the fold change by setting is: under setting [1], 0.941 (inactive); under setting [2], 0.43. Moreover, the cell count under setting [3] came out at 5850 and the cell count under setting [4] worked out at 6210.
With `O=C(O)c1c[nH]c2c(ccc3cccnc32)c1=O`, the fold change under setting [1] is 0.93 (inactive) and the fold change under setting [2] was found to be 0.866. Moreover, the cell count reads like this: under setting [3], 5740; under setting [4], 6180.
For `CCCCC[C@@H](O)/C=C/[C@H]1C(=O)C[C@H](O)[C@@H]1C/C=C\CCCC(=O)O` the same measures were 0.996 (inactive), 1.65, 6010 and 6040.
For `CCCC1([C@@H](O)C/C=C/[C@H]2C(O)CC(=O)[C@@H]2CCCCCCC(=O)OC)CCC1` (stereo not given in full) the same measures were 1.02 (inactive), 1.54, 6030 and 5910.
For `CCCCC[C@H](O)/C=C/[C@H]1CCC(=O)[C@@H]1CCCCCCC(=O)O` the same measures were 0.938 (inactive), 1.33, 5360 and 5720.
Turning to `O=C(O)CCCCCC[C@@H]1C(=O)NC(=O)N1CCC(O)C1CCCCC1` (stereo not given in full), the fold change runs as follows: under setting [1], 1.01 (inactive); under setting [2], 2.01. In addition, the cell count reads like this: under setting [3], 5520; under setting [4], 5460.
For `CCCCCCCCCCCCCCCC(=O)NC(C)C` the same measures were 1.13 (inactive), 0.996, 6190 and 5500.
In the case of `COC(=O)CCC[C@H](O)[C@H](O)CO`, the fold change reads like this: under setting [1], 1.05 (inactive); under setting [2], 0.845. For the same compound, the cell count turned out to be 5290 under setting [3] and 5040 under setting [4].
For `CCCCC[C@H](O)/C=C/[C@@H]1[C@@H](CCCCC(CC(=O)O)OC)[C@@H](O)C[C@H]1O` (stereo not given in full) the same measures were 0.924 (inactive), 1.3, 5980 and 6470.
For `CCCCC[C@H](O)/C=C/[C@@H]1[C@H](CCCCCCC(=O)O)[C@H](O)C[C@H]1O` the same measures were 0.963 (inactive), 1.17, 6030 and 6260.
For `CCC(O)/C=C/C=O` (stereo not given) the same measures were 0.941 (inactive), 1.21, 5860 and 6230.
On to `CC/C=C\C/C=C\C/C=C\C/C=C\CCCCCCC(=O)O`, for which the fold change under setting [1] is 1.03 (inactive) and the fold change under setting [2] is 1. Moreover, the cell count stood at 5320 under setting [3] and 5150 under setting [4].
As for `CCCCC[C@H](O)/C=C/[C@H]1[C@H](O)CC(=O)[C@H]1CCCCCCC(=O)O`, the fold change was 1.03 (inactive) under setting [1] and 0.989 under setting [2]. Further, the cell count was 5570 under setting [3] and 5390 under setting [4].
For `CCCCCCCCCCCC(=O)CC(=O)N[C@H]1CCOC1=O` the same measures were 1.1 (inactive), 1.72, 6190 and 5610.
Regarding `CCCCCCCCCCCSCC(=O)O`, the fold change is 1.05 (inactive) under setting [1] and 1.04 under setting [2]. Moreover, the cell count was 6160 under setting [3] and 5890 under setting [4].
Taken in the same sequence, the figures for `COc1cc(C[C@H]2COC(=O)[C@@H]2Cc2ccc(O)c(OC)c2)ccc1O` were 0.981 (inactive), 0.938, 5500 and 5600.
Taken in the same sequence, the figures for `CCCCCCCC/C=C/CCCCCCCC(=O)O` were 1.1 (inactive), 0.875, 6340 and 5750.
For `CCCCCCCC/C=C\CCCCCCCC(=O)NCCS(=O)(=O)O` the same measures were 0.992 (inactive), 0.63, 6150 and 6200.
In the case of `CCCCC/C=C\C/C=C\C/C=C\C/C=C\CCCCN1C(=O)C=CC1=O`, the fold change under setting [1] was 0.86 (inactive) and the fold change under setting [2] is 0.663. Moreover, the cell count by setting is: under setting [3], 5540; under setting [4], 6440.
Regarding `C#CCOc1ccccc1CCCCCC(=O)NS(C)(=O)=O`, the fold change is 0.952 (inactive) under setting [1] and 0.875 under setting [2]. For the same compound, the cell count by setting is: under setting [3], 5890; under setting [4], 6190.
Turning to `CC/C=C\C/C=C\C/C=C\C/C=C\CCCCC(=O)O`, the fold change is, setting by setting: under setting [1], 0.875 (inactive); under setting [2], 0.773. Moreover, the cell count under setting [3] was 5720 and the cell count under setting [4] was found to be 6540.
For `O=C(O)CCC/C=C\C[C@H]1C(=O)C=C[C@@H]1/C=C/[C@@H](O)COc1ccccc1` the same measures were 0.91 (inactive), 1.28, 5700 and 6260.
In the case of `CCCCC[C@H](O)/C=C/[C@H]1[C@H](O)CC(=O)[C@@H]1CCCCCCCO`, the fold change under setting [1] is 0.891 (inactive) and the fold change under setting [2] is 2.02. In addition, the cell count runs as follows: under setting [3], 5100; under setting [4], 5730.
For `CC1=C(CC/C(C)=C/CCC2C=CC(C3=CC(=O)OC3O)OC2O)C(C)(C)CCC1` (stereo not given) the same measures were 0.908 (inactive), 0.704, 1170 and 1290.
Taken in the same sequence, the figures for `CCCCC[C@H](O)/C=C/[C@H]1[C@@H](O)CC(=O)[C@@H]1CCCCCCC(=O)O` were 0.965 (inactive), 1.07, 5320 and 5510.
Taken in the same sequence, the figures for `CCCCC[C@H](O)/C=C/[C@H]1[C@H](O)CC(=O)[C@@H]1C/C=C\CCCC(=O)OC` were 0.938 (inactive), 1.71, 5670 and 6040.
On to `COC(=O)CCCCCC[C@@H]1[C@@H](CCC(O)C#Cc2ccccc2F)[C@H](O)C[C@@H]1O` (stereo not given in full), for which the fold change reads like this: under setting [1], 1.01 (inactive); under setting [2], 0.855. Moreover, the cell count reads like this: under setting [3], 5830; under setting [4], 5780.
For `CCCCCCCCCCCC(=O)c1nc2ncccc2o1` the same measures were 0.934 (inactive), 1.01, 5110 and 5460.
Taken in the same sequence, the figures for `FC(F)(F)c1ccc(/C=C/c2cc(Cl)cc(Cl)c2)cc1` were 1.01 (inactive), 0.839, 5620 and 5570.
As to `CCCCCCCCCCCCCCCCCCCCCC(=O)NCCS(=O)(=O)O`, the fold change was 0.845 (inactive) under setting [1] and 0.367 under setting [2]. For the same compound, the cell count under setting [3] turned out to be 5140 and the cell count under setting [4] was 6090.
Taken in the same sequence, the figures for `COc1c(O)c2c(=O)cc(OC)c3c4c(OC)cc(=O)c5c(O)c(OC)c(C[C@@H](C)OC(=O)c6ccccc6)c(c(c1C[C@@H](C)OC(=O)Oc1ccc(O)cc1)c23)c54` were 0.961 (inactive), 0.723, 2210 and 2300.
For `CCCCCCCCCCCCCCC(=O)N[C@H]1CCOC1=O` the same measures were 0.982 (inactive), 1.59, 5560 and 5660.
Taken in the same sequence, the figures for `NCCCNCCCCN(CCCN)[N+]([O-])=NO` were 1.02 (inactive), 1.33, 5980 and 5880.
In the case of `CCCCC/C=C\C=C\CCCCCCCCC(=O)O`, the fold change under setting [1] was 1.07 (inactive) and the fold change under setting [2] was 1.02. In addition, the cell count stood at 5840 under setting [3] and 5480 under setting [4].
For `O=C(O)CCC/C=C\C[C@@H]1[C@@H](/C=C/[C@@H](O)C2Cc3ccccc3C2)[C@@H](F)C[C@@H]1O` the same measures were 0.86 (inactive), 2.11, 4580 and 5320.
Taken in the same sequence, the figures for `O=C(c1cccs1)c1ccc(OCCCO)c(Cl)c1Cl` were 0.896 (inactive), 0.529, 5620 and 6270.
Taken in the same sequence, the figures for `CN(C)c1ccc(C(=O)NCCCCCC(=O)NO)cc1` were 0.991 (inactive), 1.29, 5550 and 5600.
Regarding `CCCCCCCCCCCC1N[C@H](C(=O)O)CS1` (stereo not given in full), the fold change is, setting by setting: under setting [1], 0.939 (inactive); under setting [2], 1.06. Besides, the cell count reads like this: under setting [3], 5330; under setting [4], 5670.
For `CCCCCCCCCCCCCCCC(=O)NCCS(=O)(=O)O`, the fold change under setting [1] is 1.07 (inactive) and the fold change under setting [2] stood at 0.86. Also, the cell count under setting [3] was 6370 and the cell count under setting [4] was 5950.
For `CC(=O)[C@H]1[C@H](C#N)C[C@H]2[C@@H]3CC=C4C[C@@H](O)CC[C@]4(C)[C@H]3CC[C@@]21C` the same measures were 1.01 (inactive), 1.04, 5370 and 5300.
For `CCCCC[C@H](O)/C=C/[C@H]1C(=O)C[C@H](O)[C@@H]1CCCCCCCO` the same measures were 1.14 (inactive), 1.46, 5820 and 5120.
As to `N[C@@H](CCC(=O)N[C@@H](CSN=O)C(=O)NCC(=O)O)C(=O)O`, the fold change by setting is: under setting [1], 0.991 (inactive); under setting [2], 0.986. Further, the cell count was found to be 5550 under setting [3] and 5600 under setting [4].
Turning to `CCCCC[C@H](O)/C=C/[C@@H]1[C@@H](C/C=C\CCCC(=O)NCCO)[C@@H](O)C[C@H]1O`, the fold change is, setting by setting: under setting [1], 0.899 (inactive); under setting [2], 1.5. The cell count was found to be 5200 under setting [3] and 5780 under setting [4].
For `O=P(O)(O)O[C@H]1[C@H](O)[C@@H](O)[C@H](OP(=O)(O)O)[C@@H](OP(=O)(O)O)[C@H]1O` the same measures were 1 (inactive), 0.768, 5340 and 5330.
As for `O=S(=O)(NO)c1ccccc1`, the fold change under setting [1] was 1.01 (inactive) and the fold change under setting [2] is 0.412. Besides, the cell count worked out at 5110 under setting [3] and 5060 under setting [4].
For `CCCCC[C@H](O)/C=C/[C@H]1C2COC(C2)[C@@H]1C/C=C\CCCC(=O)O` (stereo not given in full) the same measures were 0.904 (inactive), 0.954, 5380 and 5950.
Taken in the same sequence, the figures for `CCCCC(C)(C)[C@H](O)/C=C/[C@H]1CCC(=O)[C@@H]1C/C=C\CCCC(=O)O` were 0.973 (inactive), 1.01, 6270 and 6450.
For `CCCCCC(=O)OC[C@H](CO)OC(=O)CCCCC` the same measures were 0.964 (inactive), 0.528, 5390 and 5590.
